Source: PubChem BioAssay (National Center for Advancing Translational Sciences (NCATS))
Rows were chosen to be rich in hits. Some 9.5% of all compounds tested hit in one or more screens of this group.
Tau ThT inhib – blocks human tau fibril formation measured by thioflavin T | P10636 | recombinant tau K18 P301L, heparin-induced fibrillization, ThT fluorescence | Potency, µM (series often up to 57.4 µM), without a hit: at the top dose activity, negative = inhibition, most hits filed as inhibitors | 270,000 compounds, 2.1% hits | AID 1460; further: nearly all actives have a fitted effect of over 55% in size
Target sequence (P10636 561-689 P618L limits assumed): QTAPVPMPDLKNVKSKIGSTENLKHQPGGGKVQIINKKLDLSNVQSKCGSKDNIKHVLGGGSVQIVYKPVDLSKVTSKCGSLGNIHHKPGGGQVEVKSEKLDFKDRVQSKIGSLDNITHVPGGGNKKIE
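Using a mix of unlabeled (15 uM) and Alexa 594-labeled (0.24 uM) tau K18 P301L, heparin-triggered fibrillization over 6 hr at 37 C was scored by ThT fluorescence.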
Tau fluor counter – counter-screen for tau fibril formation inhibitors; tau K18 P301L (four-repeat tau fragment) Alexa594 fluorescence, heparin fibrillization; 280,000 compounds, 0.93% hits; Potency, µM (titrated, usually from 57.7 µM), for inactives: at the highest dose activity change, negative = decrease; AID 1463; further: nearly all actives have a fitted effect of over 55% in size
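Human K18 P301L tau (15 uM unlabeled plus 0.24 uM Alexa 594-labeled, final) in 100 mM sodium acetate pH 7 was mixed with compound and 20 uM heparin and incubated 6 hr at 37 C.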
HPGD block – blocks human HPGD enzyme activity; P15428; 150,000 compounds, 4.3% hits; Potency, µM, inactives show at the top dose activity change, negative = inhibition, most hits filed as inhibitors; purified HPGD, NADH fluorescence kinetic, PGE2 substrate; active means well fitted inhibition curve with a large enough effect, not every such curve was filed as active; inconclusive means small, poorly fitted or top-dose-only effect, or another doubt; inactive means no such curve, though single readings can be large or run the other way
Target sequence (P15428 whole entry, looked up): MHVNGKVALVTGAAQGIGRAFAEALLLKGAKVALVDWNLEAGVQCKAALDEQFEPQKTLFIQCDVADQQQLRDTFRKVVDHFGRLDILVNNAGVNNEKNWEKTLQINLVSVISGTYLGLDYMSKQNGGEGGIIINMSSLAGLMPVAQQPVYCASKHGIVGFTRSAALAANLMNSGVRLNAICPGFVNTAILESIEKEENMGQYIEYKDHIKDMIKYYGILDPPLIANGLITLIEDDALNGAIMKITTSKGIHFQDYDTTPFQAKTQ
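NADH formation kinetics: reaction with 30 uM PGE2 and 1 mM NAD+ (final), 20 nM enzyme, Tris-HCl pH 8 with Tween 20, after 15 min compound preincubation at room temperature. Fluorescence change, last versus first of five reads.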
ALDH1A1 block – inhibitors of human aldehyde dehydrogenase 1A1 | AID 1030 | Potency, µM (series often up to 75.3 µM), without a hit: at the highest dose activity, negative = inhibition, usual class: inhibitors | Purified ALDH1A1, NADH fluorescence, propionaldehyde substrate | P00352 | 220,000 compounds, 7.3% hits; active means well fitted inhibition curve with a large enough effect, not every such curve was filed as active; inconclusive means small, poorly fitted or top-dose-only effect, or another doubt; inactive means no such curve, though single readings can be large or run the other way;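 further: plate controls were no enzyme wells and a reference inhibitor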
NPSR antag – neuropeptide S receptor (human) antagonism, cAMP. CHO-NPSR cells, cAMP TR-FRET, antagonist mode. Q6W5P4. AID 1461. Potency, µM (highest dose often 38.3 µM), for the others: at the highest dose activity change, negative = inhibition, actives largely listed as inhibitors. 220,000 compounds, 1% hits; further: nearly all actives have a fitted effect of over 50% in size
Tau fibril FP – inhibitors of human tau fibril formation. P10636. K18 P301L tau heparin fibrillization, Alexa594 FP, 6 h. Potency, µM (titrated, usually from 57.7 µM), without a hit: at the top dose activity, negative = inhibition, hits mostly inhibitors. 280,000 compounds, 0.39% hits; further: nearly all actives have a fitted effect of over 55% in size
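Recombinant K18 P301L […], labeled with Alexa 594 at 0.24 uM over 15 uM unlabeled; heparin inducer 20 uM final; 37 C, 6 hr; FP endpoint.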
Numbers without * were called inactive; ? = inconclusive; . = not tested or not shown; ! = a repeat was not active; [ ] = another dose, or the depositor's remark. Unless noted, the call rests on the fitted dose curve; in most records, active means well fitted curve in the direction sought with a large enough effect; inconclusive means small, poorly fitted or top-dose-only effect, or another doubt; inactive means no such curve, though single readings can be large; an effect the other way counts as inactive or inconclusive. Unless noted, on the % scale 0 is the no-effect control and ±100 the full control effect; potency means the concentration at half of the fitted maximal effect.

SMILES | Tau ThT inhib | Tau fluor counter | HPGD block | ALDH1A1 block | NPSR antag | Tau fibril FP
COC(=O)c1c(-c2cccs2)csc1NC(=O)c1ccc(OC)c(OC)c1 | ? | -20% | . | . | . | ?
Cc1nc(NC(=O)c2c(-c3ccccc3)c(-c3ccccc3)nn(C)c2=O)sc1C | -15% | -8% | . | . | . | -6%
CC(=O)c1ccc(NC(=O)COC(=O)c2ccccc2Sc2ccccc2C#N)cc1 | 7% | 6% | ? | 6% | -45% | 11%
COc1cccc(N2CCN(C3CC(=O)N(c4ccc(F)c(Cl)c4)C3=O)CC2)c1 (centres undefined) | -15% | -13% | -28% | 3.5µM* | -23%[46.1 µM] | 9%
Cc1ccc(/C=C2/C(=O)c3ccc(C(=O)O)cc3C2=O)o1 | 5.6µM* | -20% | . | 7.1µM* | 12% | ?
COC(=O)C1=C(C)NC(=S)NC1c1ccc(-c2cccc(Cl)c2)o1 (centres undefined) | ? | -19% | -28% | 2µM* | -34% | 2%
CCOc1ccc(N2C(=O)CC(N3CCN(C(=O)c4ccco4)CC3)C2=O)cc1 (centres undefined) | -11% | -8% | -3% | 8.9µM* | -22%[46.1 µM] | -1%
O=C(CSc1nc(O)c(C/C=C/c2ccccc2)c(=O)[nH]1)Nc1cccc(F)c1 | ? | -20% | . | . | . | -6%
C/C(=N\Nc1cccc(Cl)c1)c1ccncc1 | ? | ? | . | -16% | -18% | 7%
CCOC(=O)c1cc(-c2ccc(/C=C3/C(=O)NC(=O)C(C#N)=C3C)o2)ccc1Cl | ? | ? | 22µM* | 8.9µM* | -17%[46.1 µM] | -11%
COCCn1c(SCc2nc3ccccc3c(=O)[nH]2)nnc1-c1ccncc1 | -6% | 2% | -14% | 2% | -6%[46.1 µM] | 3%
COc1c2occc2c(OC)c2c(=O)cc(C)oc12 | -15% | -12% | 28µM*! | 1% | 21% | -4%
Cn1cccc1/C=C1\SC(=Nc2ccccc2)NC1=O | 13µM* | ? | . | -4% | 32% | 1%
Cc1nc(N2CCCCC2)sc1C(=O)c1ccc(Cl)c([N+](=O)[O-])c1 | ? | -26% | . | 7.9µM* | ? | -2%
Oc1ccc(NCc2ccc(OCc3ccccc3Cl)cc2)cc1 | 14µM* | 7.9µM*[quencher] | . | . | . | ?
NC(=O)c1cc(C(=O)c2ccccc2Cl)c[nH]1 | 4% | 6% | . | 8.9µM* | 13% | 1%
COC(C(=O)Nc1ccc(Br)cc1F)c1ccccc1 (centres undefined) | -10% | -12% | . | 10µM* | -5% | -7%
O=C(/C=C/c1ccc([N+](=O)[O-])cc1)N(c1ccccn1)C1CCCCC1 | ? | -25% | . | 13µM* | -25% | -6%
COc1ccc(Cn2c(O)c(C=Nc3ccc(O)cc3)c3ccccc3c2=O)cc1 | ? | 4.5µM*[quencher] | -9% | 5% | -57% | ?
COCC(C)NC(=O)c1cc2c(=O)n3cccc(C)c3nc2s1 (centres undefined) | ? | -22% | . | . | . | 3%
Cc1ccc(N2C(=O)CC(Sc3nc(-c4ccccc4)c4cc(Cl)ccc4n3)C2=O)c(C)c1 (centres undefined) | 5% | -1% | ? | -2% | 9% | 0%
C(=N\n1cnc2ccccc21)/c1cccnc1 | 7% | -6% | -6% | 1% | -2%[46.1 µM] | -9%
CCCN(CCC)CC(O)CN(c1ccccc1)S(=O)(=O)c1ccc(C)cc1 (centres undefined) | -8% | -9% | -5% | 15% | -8%[46.1 µM] | 5%
Cn1c(=O)c2c(ncn2CC(=O)Nc2cccc(S(=O)(=O)Nc3ccccc3F)c2)n(C)c1=O | 5% | 7% | . | 7.9µM* | 10% | -4%
Cc1ccccc1NC(=O)c1c(NC(=O)c2ccncc2)sc2c1CCC(C(C)(C)C)C2 (centres undefined) | -17% | -20% | . | . | . | 2%
SMILES | Tau ThT inhib | Tau fluor counter | HPGD block | ALDH1A1 block | NPSR antag | Tau fibril FP
CCCCC(=O)Nc1ccc(OCc2cc(=O)n3c(C)csc3n2)cc1 | ? | -16% | . | . | . | 4%
CC(C)CCn1nnnc1CN1CCN(c2ccc(F)cc2)CC1 | 3% | -6% | . | 2% | 21% | -12%
CN(CC(=O)N1CC(=O)N(CCc2ccccc2)C(=O)C1)S(=O)(=O)c1cccc2nsnc12 | 3% | -5% | -1% | ? | -9%[46.1 µM] | -11%
CC(C)(C)c1ccc(OCc2cc(=O)n3c4c(sc3n2)CCCC4)cc1 | ? | -17% | . | . | . | -3%
CCOc1cc(C2Sc3ccccc3NC3=C2C(=O)c2ccccc23)ccc1O (centres undefined) | 10µM* | 10µM*[quencher] | . | . | . | ?
C#C[C@]1(OC(C)=O)CC[C@H]2[C@@H]3CCC4=CC(=O)CC[C@@H]4[C@H]3CC[C@@]21C | ? | -12% | -6% | 6% | . | -3%
COc1ccc(Cn2c(C(=O)O)c(CNC3CCCCCC3)c3ccc(OC)cc32)cc1 | -6% | -5% | . | . | . | -1%
O=[N+]([O-])c1ccccc1CNC(Cc1ccccc1)c1ccccc1 (centres undefined) | -14% | -20% | -14% | 13µM* | -17%[46.1 µM] | 5%
Cc1cc(NC(=O)CCN2C(=O)/C(=C\c3ccccc3)SC2=S)no1 | -12% | -11% | . | 7% | -32% | -11%
O=C1CC(C(=O)Nc2ncccn2)C(c2ccccc2)O1 (centres undefined) | 2% | 2% | -10% | ? | -1%[46.1 µM] | 0%
COc1ccc(N=C2SC(CC(=O)Nc3ccc(F)cc3)C(=O)N2Cc2ccco2)cc1 (centres undefined) | 2% | ? | -13% | 3.5µM* | -49% | ?
c1ccc2c(c1)ccc1ccccc12 | . | . | -19% | ? | . | .
CCC(=O)N1c2ccccc2CC1C(=O)NCc1ccccc1Cl (centres undefined) | 6% | 3% | . | . | . | 1%
COc1ccc(N=Cc2c(O)ccc3ccccc23)cc1 | 8.9µM* | ? | . | ? | 19% | -7%
C=CCn1c(SCc2csc(C)n2)nc2sc3c(c2c1=O)CCCCC3 | ? | -7% | -6% | 22µM* | ? | 1%
O=C(NC(=S)Nc1cccc(CO)c1)c1ccc(-c2ccccc2)cc1 | ? | -25% | -11% | 13µM* | -11% | ?
COc1ccccc1Nc1nn2c(=O)c3ccc(C(=O)NC4CCC(C)CC4)cc3nc2s1 (centres undefined) | -11% | -17% | . | . | . | 4%
CC(C)CN1C(=O)c2ccc(NC(=O)c3ccccc3F)cc2C1=O | -8% | -16% | ? | ? | -22%[46.1 µM] | 1%
CC(C)OCCCNC(=S)Nc1ccc(S(N)(=O)=O)cc1 | -3% | -10% | 7.9µM* | 1% | 15% | -10%
CCOc1ccc(Nc2nc(C)c(NC(=O)c3cccc(OC)c3)c(Nc3ccc(OCC)cc3)n2)cc1 | ? | 11µM*[quencher] | . | . | . | 12%
